Bioassay records (PubChem)
An excerpt weighted towards active compounds, which were near 3.9% of everything screened.
PHOSPHO1 inh: PubChem AID 1565; Phosphoethanolamine/phosphocholine phosphatase (Homo sapiens), Q8TCT1; recombinant PHOSPHO1, absorbance phosphatase assay; inhibition, % at 13.3 µM; 1.1% of 290,000 active; in the data active = inhibition above about 60%
Target sequence (Q8TCT1 whole entry, looked up): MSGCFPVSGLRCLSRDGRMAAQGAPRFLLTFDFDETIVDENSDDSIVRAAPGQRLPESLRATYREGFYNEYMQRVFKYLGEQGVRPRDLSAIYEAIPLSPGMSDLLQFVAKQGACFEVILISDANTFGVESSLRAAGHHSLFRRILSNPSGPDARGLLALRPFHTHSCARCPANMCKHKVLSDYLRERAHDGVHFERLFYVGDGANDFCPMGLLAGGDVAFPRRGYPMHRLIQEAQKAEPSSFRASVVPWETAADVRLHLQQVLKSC
SKKanGAS inh: S. pyogenes SKKanGAS growth inhibitors in kanamycin, primary screen, streptokinase expression inhibitor project, SKKanGAS strain, BacTiter-Glo luminescence | 6 h | inhibition, % at 7.5 µM | 1.3% of 300,000 active | AID 1662, 2009;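 active = mean replicate score, as percent of positive control median, at least 50; inconclusive = mean below 50 but one replicate at or above 50; inactive = mean and every replicate below 50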;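 note: strain carries kanamycin resistance gene driven by streptokinase promoter and grows in 40 µg/ml kanamycin; loss of luminescence reflects streptokinase promoter inhibition or plain growth inhibition; 0% = median of DMSO wells and 100% = positive control at its reference dose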
WT yeast gro inh: growth inhibition of WT strain, primary screen, mitochondrial fusion inhibitor project, WT and mutant strains, chemical genetic; inhibition, % at 10 µM; 2.1% of 190,000 active; mitochondrial fusion phenotypic screen; AID 1362, 2008; in the data active = inhibition above about 58%; tested in S. cerevisiae
TPT1 inh: Candida albicans TPT1 enzyme inhibitors, primary screen, biochemical, fluorescence polarization; recombinant caTPT1, FP RNA substrate dephosphorylation; inhibition, % at 5 µM; tRNA 2'-phosphotransferase TPT1 (Candida albicans SC5314); AID 1962, 2009; 0.81% of 300,000 active;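 active = inhibition above the mean of all tested compounds plus 3 SD, set per screening campaign, cut at about 24% in these data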;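 note: plate controls were DMSO alone for no effect and ferristatin control at 100 nM for full effect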
Rtt109 Vps75: inhibitors of C. albicans Rtt109/Vps75 HAT, primary screen, biochemical, ThioGlo CoA-SH fluorescence, plate reader | Histone acetyltransferase RTT109 (Candida albicans (strain SC5314 / ATCC MYA-2876)), … | purified Rtt109/Vps75, 4 h | inhibition, % at 34.9 µM | 0.16% of 330,000 active | AID 540336, 2011;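 active = inhibition of at least 50% in every replicate; inconclusive = best replicate reaches 50% inhibition but some replicates fall short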
Target sequence (Q5AAJ8 whole entry, looked up): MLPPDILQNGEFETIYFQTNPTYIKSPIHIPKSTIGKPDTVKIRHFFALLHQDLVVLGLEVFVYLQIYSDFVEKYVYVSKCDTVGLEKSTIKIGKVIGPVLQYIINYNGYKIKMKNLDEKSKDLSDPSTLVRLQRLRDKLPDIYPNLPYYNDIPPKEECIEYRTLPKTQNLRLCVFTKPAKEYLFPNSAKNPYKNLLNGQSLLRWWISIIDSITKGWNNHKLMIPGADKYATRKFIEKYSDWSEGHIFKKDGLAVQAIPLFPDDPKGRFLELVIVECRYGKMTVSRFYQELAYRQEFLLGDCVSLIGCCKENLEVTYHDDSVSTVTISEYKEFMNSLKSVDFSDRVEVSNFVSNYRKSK
Platelet DG rel: inhibitors of platelet dense granule secretion, primary screen, cell-based, MLPCN, human platelets. human platelet-rich plasma, SFLLRN dense granule ATP release, luminescence. inhibition, %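 (compounds screened at 7.5 µM in platelet-rich plasma)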. 0.22% of 300,000 active. AID 1663, 2009;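 active = mean replicate score, as percent of positive control, at or above 50; inconclusive = mean below 50 but at least one replicate at or above 50; inactive = mean and every replicate below 50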
Numbers without * were called inactive; ? = inconclusive; . = no result given.

SMILES	PHOSPHO1 inh	SKKanGAS inh	WT yeast gro inh	TPT1 inh	Rtt109 Vps75	Platelet DG rel
C#CCN1C(=O)S/C(=C/c2cc(C)n(CC)c2C)C1=O	-4	-22	1	-2	3	-10
CCCc1ccc2c(N)c(C#N)sc2n1	-2	2	18	2	0	8
CCOc1cccc(-c2c(C(=O)N/N=C(\C)c3cccnc3)nnn2-c2nonc2N)c1	22	-1	.	0	-9	14
CC1(C)Oc2ccc3ccc(=O)oc3c2[C@@H](O)[C@H]1O	.	.	.	.	-2	.
Cc1ccc(NC(=O)CSc2nccc(=O)[nH]2)c(S(=O)(=O)N2CCOCC2)c1	64*	-4	-3	-1	10	-26
O=C(OCC(=O)N1CCC(Cc2ccccc2)CC1)c1ccc(CO)cc1	.	.	.	.	7	.
COc1cc(/C=N/NC(=O)c2cccc(N3CCCC3=O)c2)ccc1O	17	0	.	-3	3	14
Cc1ccc(-c2n[nH]c(=S)n2-c2ccccc2)cc1	0	6	5	-1	5	0
Oc1c(C(c2ccccn2)N2CCCCC2)cc(Cl)c2cccnc12 (stereo not drawn)	-10	54*	7	1	2	-15
COc1ccc(C(=O)NC(=S)NNC(=O)c2ccc(NC(=O)C(C)C)cc2)cc1	9	57*	-28	-1	-3	12
Cc1ccc(-c2[nH]c3ccccc3c2C(C[N+](=O)[O-])c2ccco2)cc1 (stereo not drawn)	21	31	69*	5	10	?
Cc1ccc2c(=O)[nH]c(Nc3nc(C)cc(-c4ccccc4)n3)nc2c1	34	89*	.	1	1	21
CCn1c(SCC(=O)N(C)c2c(N)n(Cc3ccccc3)c(=O)[nH]c2=O)nc2ccccc21	15	-31	.	-1	3	59*
C/C(=N/NC(=O)c1cc2ccccc2cc1O)c1ccco1	14	21	.	6	2	19
Cn1cccc1CC(=O)NNC(=S)NC(=O)c1ccc(F)cc1	92*	65*	.	-1	0	-3
CN1C=CC(=O)[C@@H](OC(=O)Nc2ccc(Br)cc2)[C@H]1c1ccccc1Br	.	.	.	.	1	.
C/C(N)=C(/C#N)C(=O)CSc1nc2cc(Cl)ccc2c(=O)n1Cc1ccco1	-15	61*	-13	4	19	-2
Cc1nc(Cl)cc(N/N=C/c2ccc(O)cc2)n1	29	-3	.	-1	0	3
CCOc1ccc(/C=C/C(O)=C2/C(=O)N(C)C3(C)CC2c2ccccc2O3)cc1OC (stereo not drawn)	4	0	26	3	0	-2
COc1ccc(C(=O)Oc2cccnc2)cc1	5	-13	5	3	-9	-42
CC1=CC(C)(C)n2c(O)c(N=N)c3c(C)c(C)cc1c32	33	68*	.	-1	1	-5
Cc1cc(C)cc(N(CC(=O)NCC2CCCO2)C(=O)CCC(=O)Nc2cc(C)on2)c1 (stereo not drawn)	-2	-3	99*	2	-5	-4
COc1ccc(CCn2c(C3CCCCC3)nc3c(c(=O)c4ccccc4n3C)c2=O)cc1	37	68*	.	-3	.	11
Cc1cc(/C=C2\SC(=Nc3ccc(F)cc3)NC2=O)c(C)n1-c1ccc(S(N)(=O)=O)cc1	-18	61*	-1	17	1	-3
CN1CCN(C2=Cc3cc(Cl)ccc3Sc3cc(F)ccc32)CC1	15	90*	95*	-4	18	1
SMILES	PHOSPHO1 inh	SKKanGAS inh	WT yeast gro inh	TPT1 inh	Rtt109 Vps75	Platelet DG rel
C[C@H](NC(=O)c1ccco1)C(=O)NCc1cccs1	.	.	.	.	-1	.
COc1ccc(N=c2cc(-c3ccc(OC)cc3)oc3ccccc23)cc1	4	6	76*	-3	23	-5
COc1ccc(OC)c(C2CC(=O)N3CN(c4cccc(Cl)c4)CSC3=C2C#N)c1 (stereo not drawn)	94*	2	9	-2	-2	3
COC(=O)CSc1nc(SCc2ccc(C)cc2)nc2c1CCCC2	-14	4	70*	-7	-12	-2
CCCC(=O)NC(c1ccccc1Cl)c1ccc2cccnc2c1O (stereo not drawn)	34	18	.	-1	-1	3
Cc1ccc(C(C(=O)NCc2ccccc2)N(Cc2cccs2)C(=O)c2ccc3c(c2)OCCO3)cc1 (stereo not drawn)	-11	22	69*	-4	3	-1
O=c1c(/C=N/Nc2ccccc2)c(Sc2nnnn2-c2ccccc2)nc2ccccn12	93*	.	18	.	6	.
Cc1cccc(N2C(S)=C(C#N)C(=O)NC2c2cccs2)c1 (stereo not drawn)	-8	.	-30	2	121*	.
CCOc1cc(CNCC(O)c2ccccc2)cc(Cl)c1OC (stereo not drawn)	62*	-9	-18	-7	.	7
Brc1ccc(CSc2nnc(Cc3c[nH]c4ccccc34)o2)cc1	-17	0	68*	0	8	-5
CC(=O)N(Cc1cc2c(C)cc(C)cc2[nH]c1=O)C1CCCCC1	-24	-13	98*	2	16	-7
c1ccc(-c2noc(-c3cccc4ccccc34)n2)cc1	-24	29	67*	-4	2	9
CCCCNC(=O)C1Cc2cc(S(=O)(=O)N3CCCCC3)ccc2N1C(C)=O (stereo not drawn)	6	1	.	1	-3	16
O=C(Nc1cccc(-c2nc3cccnc3s2)c1)c1cccnc1Cl	24	-1	.	0	60*	-3
CCOC(=O)/C(C#N)=C\c1ccc(O)c(OC)c1	46	4	-2	9	.	5
CC(C)c1ccc(S(=O)(=O)N2CCN(C(=O)C3CCN(C(=O)c4ccc(F)cc4)CC3)CC2)cc1	33	7	.	-1	7	0
CCn1cc(S(=O)(=O)NCCc2ccc(F)cc2)cn1	18	-6	.	-2	-11	2
CCc1ccccc1NC(=O)CN1CCN(CC(=O)Nc2cc(C)ccc2OC)CC1	22	3	.	3	-6	-2
Cc1[nH]n(-c2ccccc2)c(=O)c1/C=N/N(c1ccccc1)c1ccccc1	32	78*	34	-2	4	-2
O=C1/C(=C\c2cccnc2)Sc2ccccc21	12	6	15	2	3	19
CCc1nnc(NC(=O)C(NC(=O)c2ccccc2Cl)C(C)C)s1 (stereo not drawn)	32	-1	-3	-1	-5	-1
O=C(CN1CCN(S(=O)(=O)c2ccccc2)CC1)NCCc1ccccc1	29	33	.	-2	-9	-4
